Source: PubChem BioAssay
D2 PAM-1 = positive allosteric modulators of human D2 dopamine receptor; 360,000 compounds, 0.23% hits; DiscoveRx D2 beta-arrestin cells, luminescence, 90 min; 100% = 57 uM dopamine signal; potentiation, % (no concentration beside the values); P14416; AID 624464; in the data active means potentiation above about 50%; inconclusive means mostly about 30% to 49%
Target sequence (P14416 whole entry, looked up): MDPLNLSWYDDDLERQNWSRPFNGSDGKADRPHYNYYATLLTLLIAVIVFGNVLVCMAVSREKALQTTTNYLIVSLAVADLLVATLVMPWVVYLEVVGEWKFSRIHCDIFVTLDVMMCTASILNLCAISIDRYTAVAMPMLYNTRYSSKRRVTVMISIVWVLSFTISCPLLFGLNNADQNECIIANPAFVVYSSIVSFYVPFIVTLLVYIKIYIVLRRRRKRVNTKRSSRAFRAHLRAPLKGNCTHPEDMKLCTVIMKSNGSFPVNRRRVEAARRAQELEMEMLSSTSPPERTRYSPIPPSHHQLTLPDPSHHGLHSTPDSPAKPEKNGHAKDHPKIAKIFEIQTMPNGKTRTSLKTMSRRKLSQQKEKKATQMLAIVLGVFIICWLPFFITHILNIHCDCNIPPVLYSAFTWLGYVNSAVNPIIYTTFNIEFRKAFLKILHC
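PathHunter D2 cells, attached overnight at 37 deg C, received compound in DMSO plus dopamine at EC20 (50 nM final) for 90 min at 37 deg C. Beta-arrestin recruitment was read as luminescence after 1 h with detection reagent at ambient temperature.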
D2 antag = antagonizes the human D2 dopamine receptor; P14416; inhibition, % at 10 µM; 340,000 compounds, 2% hits; HEK293 TREx D2 cells, calcium flux, dopamine EC80; in the data active means inhibition above about 30%; inactive means below that, where a call was filed; further: 0% is about no effect
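Calcium flux kinetic readout in an inducible HEK293 TREx D2 line plated overnight at 30 C. After 180 s compound exposure, an EC80 dopamine challenge follows with another 180 s kinetic read to detect antagonism.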
D2 PAM-2 = positively modulates the human D2 dopamine receptor allosterically | P14416 | HEK293 T-REx D2, calcium flux, EC20 dopamine potentiation | potentiation, % at 10 µM | 340,000 compounds, 0.34% hits | AID 485347;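 active means potentiation over 3 SD above the plate norm, cut at about 30% in these data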; further: 0% is about no effect
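Using a no-wash calcium dye in inducible, force-coupled HEK293 Trex cells expressing D2, we tracked fluorescence each second for 180 s after compound, then for 180 s after EC20 dopamine to detect augmented signalling.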
D2 ag-1 = agonists of human D2 dopamine receptor | P14416 | activation, % at 2 µM | HEK293 T-REx D2 cells, calcium flux agonist mode | 340,000 compounds, 0.53% hits | AID 485358;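 active means activation over 3 SD above normal in the single-dose calcium agonist read, cut at about 30% in these data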; further: 0% is about no effect
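Tetracycline-induced HEK293 Trex cells with D2 receptor force-coupled to calcium signaling, plated overnight at 30 C and loaded with no-wash calcium dye. Calcium flux read kinetically for 180 s after compound addition; responses flag agonists.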
D2 ag-2 = agonists of human D2 dopamine receptor (beta-arrestin) | DiscoveRx PathHunter D2 beta-arrestin, luminescence, 90 min; 100% = 57 uM dopamine signal | activation, % (concentration not given with the values) | 360,000 compounds, 0.084% hits | AID 624465; in the data active means activation above about 40%; inconclusive means between about 15% and that limit
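Agonist mode: compounds alone added to overnight-plated D2 PathHunter cells for 90 min at 37 C, with 57 uM final dopamine (EC100) defining full response. Beta-arrestin recruitment detected by chemiluminescent reagent, read after 1 h at ambient temperature.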
* hit, by the source's call. Shown are actives, neighbours in structure and some others; about 2.4% of the full set was active somewhere.

COc1ccc(CC(=O)Nc2cccc(-c3nnc(-c4ccccc4)o3)c2)cc1OC was read as D2 PAM-1 54.3*, D2 antag 5.8, D2 PAM-2 18.3, D2 ag-1 0.0 and D2 ag-2 13.5.
c1ccc(CN2CCC(Nc3ncnc4sccc34)CC2)cc1 was read as D2 PAM-1 -13.3, D2 antag 77.5*, D2 PAM-2 -19.0, D2 ag-1 0.9 and D2 ag-2 -3.9.
O=C(O)c1cccc(-c2ccc(/C=N/Nc3ccc([N+](=O)[O-])cc3)o2)c1 was read as D2 PAM-1 -9.0, D2 antag 3.2, D2 PAM-2 -2.1, D2 ag-1 35.7* and D2 ag-2 -5.1.
`Cc1nn(C)c(C)c1NC(=S)Nc1ccc(S(=O)(=O)Nc2ncccn2)cc1` gave D2 PAM-1 -2.6, D2 antag 30.5*, D2 PAM-2 1.5, D2 ag-1 0.8 and D2 ag-2 0.1.
`COc1ccc(C(=O)Nc2cc(C)c(NC(=O)c3ccccn3)cn2)cc1` gave D2 PAM-1 -2.6, D2 antag -24.3, D2 PAM-2 35.2*, D2 ag-1 -0.3 and D2 ag-2 -1.6.
`CSCCC(NC(=O)c1ccccc1)C(=O)NCc1ccc(S(N)(=O)=O)cc1` (configuration not stated) gave D2 PAM-1 -0.4, D2 antag 31.4*, D2 PAM-2 -8.2, D2 ag-1 1.3 and D2 ag-2 1.9.
For O=c1[nH]c2c(c(=O)[nH]1)CCC2 the results were D2 PAM-1 -0.3, D2 antag 36.9*, D2 PAM-2 -2.0, D2 ag-1 0.8 and D2 ag-2 -5.5.
For COc1ccc(-c2cc(C(=O)NC3CCCC3)c3ccccc3n2)cc1OC the results were D2 PAM-1 0.4 and D2 ag-2 -2.2.
`O=C1CCCc2c1cc(C(=O)Nc1ccc(Br)cn1)c(=O)n2-c1ccccc1` gave D2 PAM-1 55.2*, D2 antag 10.5, D2 PAM-2 -3.0, D2 ag-1 3.8 and D2 ag-2 11.0.
For O=C(O)CC1S/C(=N\N=C2CCCCCCC2)N(c2ccccc2)C1=O (configuration not stated) the results were D2 PAM-1 -0.3, D2 antag -2.9, D2 PAM-2 1.2, D2 ag-1 0.0 and D2 ag-2 0.6.
For C#CCOCCOCCOCCNc1nc(N2CCOCC2)nc(N2CCN(C(=O)[C@H]([C@@H](C)CC)n3cc([C@@H](N)Cc4ccc(O)cc4)nn3)CC2)n1 the results were D2 PAM-1 -22.5, D2 antag -6.8, D2 PAM-2 -3.5, D2 ag-1 -0.6 and D2 ag-2 1.5.
For CCOC(=O)NC(=O)CN1C(=O)NC2(CCc3ccccc32)C1=O (configuration not stated) the results were D2 PAM-1 3.3, D2 antag 8.8, D2 PAM-2 -0.9, D2 ag-1 -1.4 and D2 ag-2 -2.9.
For CN(C)S(=O)(=O)c1cc(C(=O)Nc2ccccc2C(=O)NC2CC2)ccc1Cl the results were D2 PAM-1 -1.0, D2 antag -29.8, D2 PAM-2 -3.4, D2 ag-1 -0.8 and D2 ag-2 -0.9.
`CC(C)C(C(=O)Nc1ccccc1)N1C(=O)c2ccccc2C1=O` (configuration not stated) gave D2 PAM-1 -2.2, D2 antag -9.0, D2 PAM-2 -7.1, D2 ag-1 -0.4 and D2 ag-2 -5.9.
Screening CC(=O)Nc1ccc(Sc2ncccc2C(=O)Nc2ccc(F)cc2)cn1 returned D2 PAM-1 -4.0, D2 antag 2.0, D2 PAM-2 5.9, D2 ag-1 32.6* and D2 ag-2 0.0.
`CCOC(=O)C1(CCOc2ccccc2)CCN(Cc2cnc(C)s2)CC1` gave D2 PAM-1 -10.5, D2 antag 5.8, D2 PAM-2 -20.7, D2 ag-1 1.1 and D2 ag-2 3.3.
`O=C(CCN1CCCCC1)c1ccc2c(c1)OCCO2` gave D2 PAM-1 -19.8, D2 antag -26.7, D2 PAM-2 6.0, D2 ag-1 2.2 and D2 ag-2 -3.8.
`N#C/C(=C\c1ccc(N2CCOCC2)o1)C(=O)NCCc1ccccc1` gave D2 PAM-1 -7.2, D2 antag 45.6*, D2 PAM-2 3.1, D2 ag-1 20.7 and D2 ag-2 6.3.
For O=C(OCCN1C(=O)c2cccc3c(N4CCOCC4)ccc(c23)C1=O)c1cc(Cl)cc(Cl)c1 the results were D2 antag 2.8, D2 PAM-2 -1.5 and D2 ag-1 48.3*.
`Cn1c(=O)[nH]c(=O)c2c1nc(N1CCCCCC1)n2CCN1CCCCCC1` gave D2 PAM-1 -38.2, D2 antag 39.9*, D2 PAM-2 -14.2, D2 ag-1 0.6 and D2 ag-2 -1.4.
COc1ccc(C2=NOC(C(=O)NC(C)(C)C)C2)cc1 (configuration not stated) was read as D2 PAM-1 -1.3, D2 antag -11.3, D2 PAM-2 2.3, D2 ag-1 0.9 and D2 ag-2 -3.3.
Screening CN1CCc2c(c3ccccc3n2C)C1 returned D2 PAM-1 -45.1, D2 antag 61.4*, D2 PAM-2 -20.5, D2 ag-1 0.8 and D2 ag-2 -0.9.
CCN(CC)C(=O)C1CCCc2c1[nH]c1ccc(Cl)cc21 (configuration not stated) was read as D2 PAM-1 -0.3, D2 antag -5.9, D2 PAM-2 -5.5, D2 ag-1 -0.7 and D2 ag-2 -3.2.
`CC(C)Oc1ccc(CCC(=O)N/N=C/c2ccc3c(c2)OCO3)cc1` gave D2 PAM-1 -3.2, D2 antag -10.7, D2 PAM-2 -2.0, D2 ag-1 0.5 and D2 ag-2 2.2.
`CCCN(CCC)CCCNC(=O)C(NS(=O)(=O)c1ccc2c(c1)CCC(=O)N2)c1ccccc1` (configuration not stated) gave D2 PAM-1 -9.1, D2 antag 44.7*, D2 PAM-2 -0.4, D2 ag-1 1.9 and D2 ag-2 1.4.
Screening COC(=O)C(Cc1ccccc1)N1CCS(=O)(=O)CC1 (configuration not stated) returned D2 PAM-1 -0.4, D2 antag -6.9, D2 PAM-2 -1.4, D2 ag-1 0.4 and D2 ag-2 -14.0.
Screening O=C(NCCCCNC(=O)c1cccnc1)c1cccnc1 returned D2 PAM-1 -6.3, D2 antag -3.2, D2 PAM-2 1.1, D2 ag-1 0.3 and D2 ag-2 -3.0.
Screening CCCCC(=O)Nc1ccc2oc(-c3ccncc3)nc2c1 returned D2 PAM-1 -7.6 and D2 ag-2 -1.5.
`COc1ccc(C)cc1S(=O)(=O)N(C)CC(=O)NC1CC1` gave D2 PAM-1 -7.7, D2 antag 8.4, D2 PAM-2 1.6, D2 ag-1 1.3 and D2 ag-2 -1.1.
CCn1cnc2sc(C(=O)N3CCN(Cc4ccc5c(c4)OCO5)CC3)c(C)c2c1=O was read as D2 antag -5.3, D2 PAM-2 -14.2 and D2 ag-1 33.5*.
`CC(Oc1coc(CN2CCN(C(=O)c3ccco3)CC2)cc1=O)c1ccccc1` (configuration not stated) gave D2 PAM-1 -22.4, D2 antag -3.4, D2 PAM-2 -3.2, D2 ag-1 30.6* and D2 ag-2 4.3.
